{
  "source": "paper PMC8384837",
  "about": "“Expanding the binding specificity for RNA recognition by a PUF domain”",
  "assay_in_all_cases": "yeast three-hybrid, YBZ-1, SC-Leu-His + 0.5 mM 3-AT, 4 days",
  "details_in_all_cases": "tags: N-Gal4 AD-HA kept; label: inside an RPR1-promoter hybrid RNA with tandem MS2 sites; ssRNA",
  "key": {"PUM1 PUF domain R4-DHG": {"biological_target": "PUM1 PUF domain R4-DHG (Homo sapiens, UniProt Q14671 828-1176, N971D;Q975G)", "procedure,_shortened": "(§1)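 Pumilio-1 PUF domain libraries, randomized (NNK) at the three base-contacting residues of each repeat, were co-expressed with matching RNA elements from a centromeric plasmid in strain YBZ-1 (LexA–MS2 coat fusion, HIS3 reporter). Transformants were plated on SC-Leu (input) and SC-Leu-His + 0.5 mM 3-AT (selection) for four days, and repeat regions were PCR-amplified and Illumina-sequenced. The interaction score is the log2 change in variant frequency from input to selection, with pseudocount 1 where absent.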"}, "PUM1 PUF domain R6-VWL": {"biological_target": "T1, PUM1 PUF domain R6-VWL (Homo sapiens, UniProt Q14671 828-1176, N1043V;Y1044W;Q1047L)", "T1 sequence": "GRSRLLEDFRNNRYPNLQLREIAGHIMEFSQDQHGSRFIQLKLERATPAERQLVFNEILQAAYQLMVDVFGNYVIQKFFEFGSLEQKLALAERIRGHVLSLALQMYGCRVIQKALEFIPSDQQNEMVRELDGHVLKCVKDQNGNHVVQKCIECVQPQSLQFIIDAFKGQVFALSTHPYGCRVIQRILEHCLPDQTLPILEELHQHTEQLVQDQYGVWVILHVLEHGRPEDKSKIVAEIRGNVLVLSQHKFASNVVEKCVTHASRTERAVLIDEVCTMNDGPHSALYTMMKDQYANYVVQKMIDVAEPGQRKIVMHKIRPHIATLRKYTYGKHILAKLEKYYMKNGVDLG", "procedure,_shortened": "as §1"}, "PUM1 PUF domain R6-LWL": {"biological_target": "T2, PUM1 PUF domain R6-LWL (Homo sapiens, UniProt Q14671 828-1176, N1043L;Y1044W;Q1047L)", "T2 sequence": "T1 sequence with V216L", "procedure,_shortened": "as §1"}, "PUM1 PUF domain R5-PRI": {"biological_target": "PUM1 PUF domain R5-PRI (Homo sapiens, UniProt Q14671 828-1176, C1007P;Q1011I)", "procedure,_shortened": "as §1"}, "PUM1 PUF domain R4-AMC": {"biological_target": "PUM1 PUF domain R4-AMC (Homo sapiens, UniProt Q14671 828-1176, N971A;H972M;Q975C)", "procedure,_shortened": "as §1"}, "PUM1 PUF domain R3-GYH": {"biological_target": "PUM1 PUF domain R3-GYH (Homo sapiens, UniProt Q14671 828-1176, C935G;R936Y;Q939H)", "procedure,_shortened": "as §1"}, "PUM1 PUF domain R5-FRG": {"biological_target": "PUM1 PUF domain R5-FRG (Homo sapiens, UniProt Q14671 828-1176, C1007F;Q1011G)", "procedure,_shortened": "as §1"}, "PUM1 PUF domain R8-RHY": {"biological_target": "PUM1 PUF domain R8-RHY (Homo sapiens, UniProt Q14671 828-1176, N1122R;Y1123H;Q1126Y)", "procedure,_shortened": "as §1"}, "PUM1 PUF domain R7-GIR": {"biological_target": "PUM1 PUF domain R7-GIR (Homo sapiens, UniProt Q14671 828-1176, S1079G;N1080I;E1083R)", "procedure,_shortened": "as §1"}},
  "note": "Substitutions are numbered along the chain they refer to.",
  "data": [
    {"sequence": "GGCUAGAACUAGUGGAUCCCCCGGCGCCCGGCGGCUCGAGCCCGGGUAAGUGUAAAUAGUCUGCAUGCCGCCGGGCGCCAUGCCUGCAGGUCGACUCUAGAAAACAUG", "values": [
      {"measurement": "binding signal", "setting": "PUM1 PUF domain R4-DHG", "value": "3.07 log2 enrichment (interaction score)"},
      {"measurement": "binding signal", "setting": "PUM1 PUF domain R6-VWL", "value": "4.01 log2 enrichment (interaction score)"},
      {"measurement": "binding signal", "setting": "PUM1 PUF domain R6-LWL", "value": "3.89 log2 enrichment (interaction score)"},
      {"measurement": "binding signal", "setting": "PUM1 PUF domain R5-PRI", "value": "4.45 log2 enrichment (interaction score)"},
      {"measurement": "binding signal", "setting": "PUM1 PUF domain R4-AMC", "value": "3.21 log2 enrichment (interaction score)"}
    ]},
    {"sequence": "GGCUAGAACUAGUGGAUCCCCCGGCGCCCGGCGGCUCGAGCCCGGGUAAGUGUAAUUAGUCUGCAUGCCGCCGGGCGCCAUGCCUGCAGGUCGACUCUAGAAAACAUG", "values": [
      {"measurement": "binding signal", "setting": "PUM1 PUF domain R3-GYH", "value": "2.58 log2 enrichment (interaction score)"}
    ]},
    {"sequence": "GGCUAGAACUAGUGGAUCCCCCGGCGCCCGGCGGCUCGAGCCCGGGUAAGUGUCAAUAGUCUGCAUGCCGCCGGGCGCCAUGCCUGCAGGUCGACUCUAGAAAACAUG", "values": [
      {"measurement": "binding signal", "setting": "PUM1 PUF domain R5-FRG", "value": "2.42 log2 enrichment (interaction score)"}
    ]},
    {"sequence": "GGCUAGAACUAGUGGAUCCCCCGGCGCCCGGCGGCUCGAGCCCGGGUAAGUGUUAAUAGUCUGCAUGCCGCCGGGCGCCAUGCCUGCAGGUCGACUCUAGAAAACAUG", "values": [
      {"measurement": "binding signal", "setting": "PUM1 PUF domain R5-FRG", "value": "2.88 log2 enrichment (interaction score)"}
    ]},
    {"sequence": "GGCUAGAACUAGUGGAUCCCCCGGCGCCCGGCGGCUCGAGCCCGGGUAAGCGUAAAUAGUCUGCAUGCCGCCGGGCGCCAUGCCUGCAGGUCGACUCUAGAAAACAUG", "values": [
      {"measurement": "binding signal", "setting": "PUM1 PUF domain R8-RHY", "value": "4.97 log2 enrichment (interaction score)"}
    ]},
    {"sequence": "GGCUAGAACUAGUGGAUCCCCCGGCGCCCGGCGGCUCGAGCCCGGGUAAGUUUAAAUAGUCUGCAUGCCGCCGGGCGCCAUGCCUGCAGGUCGACUCUAGAAAACAUG", "values": [
      {"measurement": "binding signal", "setting": "PUM1 PUF domain R7-GIR", "value": "3.02 log2 enrichment (interaction score)"}
    ]},
    {"sequence": "GGCUAGAACUAGUGGAUCCCCCGGCGCCCGGCGGCUCGAGCCCGGGUAAGUGUACAUAGUCUGCAUGCCGCCGGGCGCCAUGCCUGCAGGUCGACUCUAGAAAACAUG", "values": [
      {"measurement": "binding signal", "setting": "PUM1 PUF domain R4-AMC", "value": "2.52 log2 enrichment (interaction score)"}
    ]}
  ]
}
